Avidin fluor: compound fluoresces at 488/530 nm on avidin beads; compound fluorescence 488/530 nm, flow cytometry; stronger effect = higher value; fluorescence (KMESF) at 10 µM; 220,000 tested, 0.38% active; AID 1775; in the data active = fluorescence above about 47
RGS16-Gao HTS: modulates binding between human RGS16 and Galphao; AID 1441; O15492+P09471; bead-based flow cytometry RGS16-Galphao binding, fluorescence; actives lie on both sides; binding response (% of control), % at 10 µM; 220,000 tested, 0.38% active;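 note: Galphao activated by GDP with aluminum fluoride before binding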
GSH fluor: GSH bead compound fluorescence profile | fluorescence (KMESF) at 10 µM | AID 1776 | 190,000 tested, 0.25% active | GSH beads flow cytometry, compound fluorescence 488/530 nm; stronger effect = higher value; in the data active = fluorescence above about 89;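 note: glutathione beads carrying GST-tagged Bcl family fusion proteins plus one bare bead set; values are compound well signal with DMSO vehicle wells as background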
RGS4-Gao reg: modulates binding of RGS4 to human Galphao | Multiplexed bead flow cytometry; actives lie on both sides | 220,000 tested, 0.33% active | binding response (% of control), % at 10 µM | P09471 | AID 1415; in the data active = binding response below about 49% or above about 150%; inactive = in between;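 note: fluorescent Galphao activated with aluminum fluoride binding bead-coupled RGS4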
RGS7-Gao: modulates binding of RGS7 to human Galphao; P09471; Multiplexed bead flow cytometry; actives lie on both sides; binding response (% of control), % at 10 µM; 220,000 tested, 0.35% active; AID 1439; in the data active = binding response below about 49% or above about 150%; inconclusive = no clear call, values can overlap the other calls; inactive = in between;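 note: fluorescent Galphao held in activated GDP-AlF4 state binding bead-coupled RGS7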
RGS8-Gao: regulators of human RGS8-Galphao interaction; P09471; multiplexed bead flow cytometry, RGS8-Galphao binding; actives lie on both sides; response (percent of control binding), % at 10 µM; 220,000 tested, 0.34% active; in the data active = response below about 60% or above about 140%; inactive = in between;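 note: Galphao activated as the GDP aluminium fluoride complex binding bead-coupled RGS8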
RGS4-Gao HTS: regulators of human RGS4-Galphao interaction. shares compounds with RGS16-Gao HTS. multiplexed bead flow cytometry, RGS–Galpha-o binding. RGS4–Galpha-o binding response, % at 10 µM. 1,600 tested, 99% active. AID 1504;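 note: fluorescently labeled Galpha-o bound to GDP with aluminium fluoride binding biotinylated RGS beads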
Avidin counter: counter-screen: compounds disrupting biotin binding to avidin beads | streptavidin beads, fluorescein-biotin binding, flow cytometry | shares compounds with RGS16-Gao HTS | inhibition, % at 10 µM | 1,700 tested, under 10 active;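 active = inhibition above 50%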;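 note: median green fluorescence of gated singlet beads compared with DMSO control wells; 0% = DMSO wells and 100% = complete loss of bead fluorescence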
RGS8-Gao confirm: RGS8-Galphao interaction regulation, single point confirmation; shares compounds with RGS16-Gao HTS; binding response (% of control), % at 10 µM; AID 1836; 1,700 tested, 3% active; bead-based flow cytometry RGS8-Galphao binding, fluorescence; actives lie on both sides; in the data active = binding response below about 72% or above about 130%; inactive = in between;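 note: Galphao activated as GDP AlF4 complex before binding bead RGS8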
RGS7-Gao single: confirmation of regulators of human RGS7-Galphao interaction | shares compounds with RGS16-Gao HTS | bead-based flow cytometry RGS7-Galphao binding; actives lie on both sides | response (percent of control binding), % at 10 µM | 1,700 tested, 7.8% active | AID 1837; in the data active = response below about 75% or above about 130%; inactive = in between;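 note: fluorescent Galphao activated with GDP and aluminum fluoride binding bead-coupled RGS7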
RGS16-Gao conf: confirmation of regulators of human RGS16-Galphao interaction; response (% of control binding), % at 10 µM; 1,700 tested, 4% active; shares compounds with RGS16-Gao HTS; bead-based flow cytometry, RGS16-Galphao binding; actives lie on both sides; in the data active = response below about 74% or above about 130%; inactive = in between;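 note: Galphao activated as the GDP aluminium fluoride complex binding bead-coupled RGS16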
RGS4-Gao confirm: confirmation of regulators of human RGS4-Galphao interaction; RGS4-Galphao binding, multiplexed bead flow cytometry; actives lie on both sides; binding response (% of control), % at 10 µM; shares compounds with RGS16-Gao HTS; AID 1840; 1,700 tested, 4% active; in the data active = binding response below about 74% or above about 130%; inactive = in between
RGS19-Gao single: confirmation of regulators of human RGS19-Galphao interaction; shares compounds with RGS16-Gao HTS; bead-based flow cytometry RGS19-Galphao binding; actives lie on both sides; response (percent of control binding), % at 10 µM; 1,700 tested, 5% active; AID 1841; in the data active = response below about 50% or above about 160%; inactive = in between;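 note: 100% = no compound control and 0% = blank background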
Target sequence (P09471 whole entry, looked up): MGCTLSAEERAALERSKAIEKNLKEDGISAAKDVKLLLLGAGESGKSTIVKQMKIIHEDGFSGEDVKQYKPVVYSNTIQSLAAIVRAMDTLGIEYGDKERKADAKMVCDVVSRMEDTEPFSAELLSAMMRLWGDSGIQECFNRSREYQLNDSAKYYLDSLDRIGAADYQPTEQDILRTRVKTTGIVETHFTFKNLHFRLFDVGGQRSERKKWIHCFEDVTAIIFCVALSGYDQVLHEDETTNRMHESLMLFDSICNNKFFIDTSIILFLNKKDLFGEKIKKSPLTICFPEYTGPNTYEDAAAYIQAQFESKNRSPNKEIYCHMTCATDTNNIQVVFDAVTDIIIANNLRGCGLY
Target sequence (P49795 whole entry, looked up): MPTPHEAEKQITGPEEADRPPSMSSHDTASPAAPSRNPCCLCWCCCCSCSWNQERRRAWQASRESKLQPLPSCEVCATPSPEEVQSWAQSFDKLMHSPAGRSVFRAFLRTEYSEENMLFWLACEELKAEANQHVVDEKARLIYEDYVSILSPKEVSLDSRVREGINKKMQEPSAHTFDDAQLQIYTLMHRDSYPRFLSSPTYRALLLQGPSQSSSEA
Numbers without * were called inactive; ? = inconclusive; / = no result shown; + = active, no number; [ ] = remark or other dose. The list is not random: actives were taken first. Their share in the collection is about 1.2%. Unless noted, the rule behind the calls is not given here.

SMILES | Avidin fluor | RGS16-Gao HTS | GSH fluor | RGS4-Gao reg | RGS7-Gao | RGS8-Gao | RGS4-Gao HTS | Avidin counter | RGS8-Gao confirm | RGS7-Gao single | RGS16-Gao conf | RGS4-Gao confirm | RGS19-Gao single
O=C(NN=C1CCCCCC1)c1ccc(Br)o1 | 13 | 327*[activator] | 8 | 115 | 120 | 141*[activator] | 115* | -1 | 113 | 116 | 115 | 111 | 124
Cc1cc(C)c(C)c(S(=O)(=O)N2CCCCC2C(=O)O)c1C (configuration not stated) | 9 | 101 | 14 | 100 | 98 | 100 | / | / | / | / | / | / | /
O=C(OCCN1C(=O)c2ccccc2C1=O)c1cccs1 | 6 | + | 16 | 130 | 126 | 140 | 130* | / | / | / | / | / | /
Cn1c(=O)c2c(nc(OCC3COC(C)(C)O3)n2Cc2ccccc2F)n(C)c1=O (configuration not stated) | 12 | 161 | 31 | 165*[activator] | 164*[activator] | 145*[activator] | / | 0 | 102 | 97 | 99 | 95 | 91
COc1ccc(Cl)cc1N(CC(=O)NCC(C)C)S(=O)(=O)c1ccc(C)c([N+](=O)[O-])c1 | 13 | 115 | 14 | 106 | 105 | 105 | / | / | / | / | / | / | /
Cc1nc(-c2ccc(S(=O)(=O)NCc3ccccn3)s2)cs1 | 8 | 99 | / | 99 | ? | 99 | / | / | / | / | / | / | /
CCN(CC)c1ccc(NC(=O)C2=CCN(S(=O)(=O)c3ccc(F)cc3)CC2)c(C)c1 | 3 | 105 | 17 | 101 | 103 | 104 | / | / | / | / | / | / | /
S=C(Nc1ccc2c(c1)OCCO2)Nc1ccc2c(c1)OCO2 | 9 | 99 | 27 | 90 | 93 | 97 | / | / | / | / | / | / | /
CC1=CC(C)(C)N=C(NC#N)N1 | -2 | 77 | 46 | 42* | 44* | 60 | / | 0 | 99 | 93 | 97 | 97 | 102
O=C(/C=C\c1ccccc1OC(=O)c1ccccc1F)c1cc2ccccc2o1 | 15 | 101 | 16 | 97 | 101 | 98 | / | / | / | / | / | / | /
Oc1ccc(/C=N/Nc2ncnc3nc[nH]c23)cc1 | 2 | 33 | / | 37* | ? | 52* | / | -2 | 102 | 84 | 95 | 84 | 117
O=C(NNC(=O)c1cc([N+](=O)[O-])ccc1Cl)c1cccs1 | 5 | 114 | 18 | 100 | 99 | 103 | / | / | / | / | / | / | /
OCCC1CN(Cc2cnc(-c3cccc4ccccc34)nc2)CCN1C1CCCCC1 (configuration not stated) | 9 | 103 | 9 | 99 | 98 | 100 | / | / | / | / | / | / | /
COc1cc(OC)c(OC)cc1NC(=O)CC1COc2ccccc2O1 (configuration not stated) | 8 | 105 | 17 | 105 | 102 | 102 | / | / | / | / | / | / | /

Compound activity from PubChem BioAssay.
